# Several values for one entry are separate records, joined by “and”; a condition that tells them apart may be missing. Equal values may be shown once. For part of these data: Measured potencies and affinities stand elsewhere.
# Assays:
# Design in all cases: scale not given: direction of the effect not stated beside the values
# [1] = molecular target: Protein translocase subunit SecA (Escherichia coli (strain K12)) (UniProt P10408); test: Assay to Identify E. coli SecA ATPase Inhibitors; assay type: functional; conditions: 30 µM
# [2] = molecular target: T1, Ubiquitin-activating enzyme e1, putative (Leishmania donovani (strain BPK282A1)) (UniProt E9BSI1); test: Leishmania donovani Ubiquitin Activating Enzyme (LdE1); assay type: functional; conditions: 30 µM
# T1 sequence (whole entry): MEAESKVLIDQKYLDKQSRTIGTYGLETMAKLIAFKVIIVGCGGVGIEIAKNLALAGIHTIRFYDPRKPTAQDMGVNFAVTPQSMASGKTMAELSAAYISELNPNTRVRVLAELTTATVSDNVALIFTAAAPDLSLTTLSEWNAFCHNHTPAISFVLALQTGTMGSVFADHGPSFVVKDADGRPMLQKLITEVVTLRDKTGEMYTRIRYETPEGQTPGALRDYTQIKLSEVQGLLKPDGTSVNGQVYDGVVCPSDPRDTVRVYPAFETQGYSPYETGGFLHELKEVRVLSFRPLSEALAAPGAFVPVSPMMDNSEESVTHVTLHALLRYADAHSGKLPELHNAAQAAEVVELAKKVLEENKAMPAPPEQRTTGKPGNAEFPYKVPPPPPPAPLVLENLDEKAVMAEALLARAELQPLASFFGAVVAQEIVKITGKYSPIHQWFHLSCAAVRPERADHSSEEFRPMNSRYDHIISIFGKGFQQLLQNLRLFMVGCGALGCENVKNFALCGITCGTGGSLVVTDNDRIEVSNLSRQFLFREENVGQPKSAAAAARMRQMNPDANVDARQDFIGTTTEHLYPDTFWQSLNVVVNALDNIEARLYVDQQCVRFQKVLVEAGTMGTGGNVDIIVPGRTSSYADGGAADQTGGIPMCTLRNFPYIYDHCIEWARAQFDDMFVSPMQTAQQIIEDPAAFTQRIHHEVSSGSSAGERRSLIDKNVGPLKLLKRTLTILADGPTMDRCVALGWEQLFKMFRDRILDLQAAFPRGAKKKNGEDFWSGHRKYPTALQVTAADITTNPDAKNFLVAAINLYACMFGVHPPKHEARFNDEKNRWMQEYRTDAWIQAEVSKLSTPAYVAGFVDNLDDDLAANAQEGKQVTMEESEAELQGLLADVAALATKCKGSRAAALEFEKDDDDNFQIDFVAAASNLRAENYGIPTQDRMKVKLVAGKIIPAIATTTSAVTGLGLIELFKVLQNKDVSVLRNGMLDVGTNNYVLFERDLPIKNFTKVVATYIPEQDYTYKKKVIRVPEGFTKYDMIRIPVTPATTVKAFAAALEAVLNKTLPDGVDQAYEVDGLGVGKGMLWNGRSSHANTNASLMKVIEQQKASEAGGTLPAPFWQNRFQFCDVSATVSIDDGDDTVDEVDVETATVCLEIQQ
# [3] = molecular target: AMP-activated protein kinase, AMPK (Homo sapiens) (UniProt P54646+O43741+P54619+Q9UGJ0+Q9Y478+Q13131+Q9UGI9); test: AMP-dependent Kinase enzyme assay. An in vitro enzyme assay that detects ADP turnover that is directly proportional to AMPK activity. This uses naive AMPK that is activated during the assay with MK-8722; assay type: functional; conditions: 30 µM
# [4] = molecular target: Sialic acid-binding Ig-like lectin 9 (Homo sapiens) (UniProt Q9Y336); test: Hs-Siglec9 ALPHAscreen SOP 20170721; conditions: 10 µM
# Trypanosoma cruzi = test: Trypanosoma cruzi phosphomannomutase and mannose-1-phosphate guanylyltransferase assay; assay type: functional; conditions: 10 µM
# [5] = molecular target: T2, Arginase-2, mitochondrial (Homo sapiens) (UniProt P78540); test: in vitro enzyme assay to detect the production of urea directly proportional to the activity of Arginase II; assay type: functional; conditions: 33.3 µM; note: in the data most compounds retested in dose-response had high values
# T2 sequence (whole entry): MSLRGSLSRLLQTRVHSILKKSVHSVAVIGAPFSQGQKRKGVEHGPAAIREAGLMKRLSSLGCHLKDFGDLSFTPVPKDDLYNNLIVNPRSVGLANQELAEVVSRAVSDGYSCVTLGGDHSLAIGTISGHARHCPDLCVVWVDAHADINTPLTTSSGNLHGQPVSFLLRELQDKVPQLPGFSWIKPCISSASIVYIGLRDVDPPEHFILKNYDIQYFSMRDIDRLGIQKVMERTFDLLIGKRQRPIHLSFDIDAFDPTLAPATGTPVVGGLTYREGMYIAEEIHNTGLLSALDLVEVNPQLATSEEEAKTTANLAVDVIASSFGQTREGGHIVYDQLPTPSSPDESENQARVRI
# [6] = molecular target: T3, Proteasome subunit beta (Trypanosoma cruzi) (UniProt O96673); test: Trypanosoma cruzi proteasome chymotrypsin-like activity (TcProtChymo) assay.; note: in the data most compounds retested in dose-response had high values; assay type: functional; conditions: 9.37 µM
# T3 sequence (whole entry): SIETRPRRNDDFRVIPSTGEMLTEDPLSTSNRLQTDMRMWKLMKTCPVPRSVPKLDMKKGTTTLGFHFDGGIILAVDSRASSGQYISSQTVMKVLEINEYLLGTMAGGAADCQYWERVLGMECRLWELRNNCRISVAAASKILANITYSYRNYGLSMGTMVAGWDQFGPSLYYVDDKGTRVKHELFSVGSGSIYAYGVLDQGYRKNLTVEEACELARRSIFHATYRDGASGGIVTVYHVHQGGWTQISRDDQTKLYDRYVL
# N/A = test: Trypanosoma cruzi proteasome luciferase counter-screen; assay type: functional; conditions: 9.37 µM
# Homo sapiens = species on record: Homo sapiens; test: To identify inhibition of the IFN signalling (Jak-Stat) pathway via expression of an eGFP reporter gene under the control of an IFN-stimulated response element (ISRE) containing MxA promoter.; assay type: functional; conditions: 30 µM
# [7] = molecular target: T4, Tyrosyl-tRNA synthetase, putative (Trypanosoma cruzi (strain CL Brener)) (UniProt Q4DSP6); test: Trypanosoma cruzi tyrosyl tRNA synthetase (TcYRS) _High Tyrosine SOP; assay type: functional; conditions: 30 µM; note: in the data most compounds retested in dose-response had high values
# T4 sequence (whole entry): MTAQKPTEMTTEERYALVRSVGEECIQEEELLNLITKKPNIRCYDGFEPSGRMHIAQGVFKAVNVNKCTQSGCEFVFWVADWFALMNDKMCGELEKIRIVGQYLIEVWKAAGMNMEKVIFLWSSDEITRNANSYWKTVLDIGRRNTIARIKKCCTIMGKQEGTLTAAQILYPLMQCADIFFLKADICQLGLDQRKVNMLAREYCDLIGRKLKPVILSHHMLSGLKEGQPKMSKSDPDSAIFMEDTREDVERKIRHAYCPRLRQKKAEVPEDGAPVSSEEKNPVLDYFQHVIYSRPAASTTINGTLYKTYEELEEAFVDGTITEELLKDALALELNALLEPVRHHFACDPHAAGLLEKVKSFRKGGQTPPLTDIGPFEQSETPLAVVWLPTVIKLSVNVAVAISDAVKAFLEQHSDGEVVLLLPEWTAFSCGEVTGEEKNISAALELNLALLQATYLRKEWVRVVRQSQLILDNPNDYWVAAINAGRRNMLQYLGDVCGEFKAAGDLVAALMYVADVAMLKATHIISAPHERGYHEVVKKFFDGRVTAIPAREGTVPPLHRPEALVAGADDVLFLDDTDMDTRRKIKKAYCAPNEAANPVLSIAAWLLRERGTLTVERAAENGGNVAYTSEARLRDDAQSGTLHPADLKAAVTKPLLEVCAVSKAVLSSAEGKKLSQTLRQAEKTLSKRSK
# [8] = molecular target: T4, Tyrosyl-tRNA synthetase, putative (Trypanosoma cruzi (strain CL Brener)); test: Trypanosoma cruzi tyrosyl tRNA synthetase (TcYRS) SOP; assay type: functional; conditions: 30 µM
# [9] = molecular target: Chromo domain-containing protein 1 (Saccharomyces cerevisiae (strain ATCC 204508 / S288c) (Baker's yeast)) (UniProt P32657); test: ScCHD-1 Enzyme Inhibition Assay; assay type: functional; conditions: 30 µM; note: in the data most compounds retested in dose-response had high values
# Chromo domain-containing protein 1 (Saccharomyces cerevisiae (strain ATCC 204508 / S288c) (Baker's yeast)), sequence (P32657 whole entry, the tested form may be a part): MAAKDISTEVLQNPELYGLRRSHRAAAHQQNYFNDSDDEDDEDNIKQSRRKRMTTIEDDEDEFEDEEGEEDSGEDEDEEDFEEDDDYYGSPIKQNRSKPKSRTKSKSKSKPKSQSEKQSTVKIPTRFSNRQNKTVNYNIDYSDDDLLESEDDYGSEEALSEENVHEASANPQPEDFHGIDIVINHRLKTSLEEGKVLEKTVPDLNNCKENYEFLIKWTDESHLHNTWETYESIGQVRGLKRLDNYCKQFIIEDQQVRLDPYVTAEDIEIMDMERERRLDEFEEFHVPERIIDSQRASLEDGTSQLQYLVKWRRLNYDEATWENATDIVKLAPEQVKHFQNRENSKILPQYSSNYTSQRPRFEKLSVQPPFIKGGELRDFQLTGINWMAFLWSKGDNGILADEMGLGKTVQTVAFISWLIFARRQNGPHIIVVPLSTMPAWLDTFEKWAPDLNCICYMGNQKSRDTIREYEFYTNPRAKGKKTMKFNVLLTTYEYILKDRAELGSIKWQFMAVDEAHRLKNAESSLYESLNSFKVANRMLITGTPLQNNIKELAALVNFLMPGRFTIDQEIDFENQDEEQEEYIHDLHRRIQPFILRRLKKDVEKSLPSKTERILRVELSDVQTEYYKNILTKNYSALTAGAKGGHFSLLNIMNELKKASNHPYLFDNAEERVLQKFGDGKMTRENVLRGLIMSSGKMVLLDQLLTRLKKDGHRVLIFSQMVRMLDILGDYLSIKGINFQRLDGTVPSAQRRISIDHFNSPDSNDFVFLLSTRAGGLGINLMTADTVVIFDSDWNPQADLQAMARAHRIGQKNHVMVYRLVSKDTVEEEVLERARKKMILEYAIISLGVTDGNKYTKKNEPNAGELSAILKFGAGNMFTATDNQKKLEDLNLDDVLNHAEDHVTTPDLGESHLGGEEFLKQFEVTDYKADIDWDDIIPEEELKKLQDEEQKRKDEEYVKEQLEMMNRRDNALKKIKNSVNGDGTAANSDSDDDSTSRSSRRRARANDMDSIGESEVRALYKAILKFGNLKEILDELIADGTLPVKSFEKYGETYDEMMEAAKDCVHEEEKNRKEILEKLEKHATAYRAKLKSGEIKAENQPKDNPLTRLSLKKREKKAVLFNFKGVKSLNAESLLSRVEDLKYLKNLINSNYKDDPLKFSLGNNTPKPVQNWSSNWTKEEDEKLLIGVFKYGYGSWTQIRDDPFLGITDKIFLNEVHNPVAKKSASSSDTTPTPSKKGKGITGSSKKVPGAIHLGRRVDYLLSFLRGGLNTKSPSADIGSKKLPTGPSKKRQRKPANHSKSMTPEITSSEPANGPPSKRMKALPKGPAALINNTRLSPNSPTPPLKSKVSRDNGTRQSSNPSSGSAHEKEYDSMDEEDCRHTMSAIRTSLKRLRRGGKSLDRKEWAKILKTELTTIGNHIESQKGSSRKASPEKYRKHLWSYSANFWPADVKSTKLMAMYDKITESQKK
# Sialic acid-binding Ig-like lectin 9 (Homo sapiens), sequence (Q9Y336 whole entry): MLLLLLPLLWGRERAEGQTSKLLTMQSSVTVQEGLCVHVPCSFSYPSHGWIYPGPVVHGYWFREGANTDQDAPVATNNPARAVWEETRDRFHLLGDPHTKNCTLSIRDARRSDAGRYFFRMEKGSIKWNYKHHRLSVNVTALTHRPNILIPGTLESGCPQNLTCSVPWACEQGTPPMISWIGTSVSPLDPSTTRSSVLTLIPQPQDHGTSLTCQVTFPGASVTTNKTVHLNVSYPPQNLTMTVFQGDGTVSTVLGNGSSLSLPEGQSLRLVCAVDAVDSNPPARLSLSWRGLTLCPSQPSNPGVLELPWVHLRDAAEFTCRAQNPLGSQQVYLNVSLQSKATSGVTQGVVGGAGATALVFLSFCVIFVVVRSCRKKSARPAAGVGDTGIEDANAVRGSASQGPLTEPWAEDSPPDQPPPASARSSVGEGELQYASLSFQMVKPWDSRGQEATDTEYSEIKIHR
# Protein translocase subunit SecA (Escherichia coli (strain K12)), sequence (P10408 whole entry): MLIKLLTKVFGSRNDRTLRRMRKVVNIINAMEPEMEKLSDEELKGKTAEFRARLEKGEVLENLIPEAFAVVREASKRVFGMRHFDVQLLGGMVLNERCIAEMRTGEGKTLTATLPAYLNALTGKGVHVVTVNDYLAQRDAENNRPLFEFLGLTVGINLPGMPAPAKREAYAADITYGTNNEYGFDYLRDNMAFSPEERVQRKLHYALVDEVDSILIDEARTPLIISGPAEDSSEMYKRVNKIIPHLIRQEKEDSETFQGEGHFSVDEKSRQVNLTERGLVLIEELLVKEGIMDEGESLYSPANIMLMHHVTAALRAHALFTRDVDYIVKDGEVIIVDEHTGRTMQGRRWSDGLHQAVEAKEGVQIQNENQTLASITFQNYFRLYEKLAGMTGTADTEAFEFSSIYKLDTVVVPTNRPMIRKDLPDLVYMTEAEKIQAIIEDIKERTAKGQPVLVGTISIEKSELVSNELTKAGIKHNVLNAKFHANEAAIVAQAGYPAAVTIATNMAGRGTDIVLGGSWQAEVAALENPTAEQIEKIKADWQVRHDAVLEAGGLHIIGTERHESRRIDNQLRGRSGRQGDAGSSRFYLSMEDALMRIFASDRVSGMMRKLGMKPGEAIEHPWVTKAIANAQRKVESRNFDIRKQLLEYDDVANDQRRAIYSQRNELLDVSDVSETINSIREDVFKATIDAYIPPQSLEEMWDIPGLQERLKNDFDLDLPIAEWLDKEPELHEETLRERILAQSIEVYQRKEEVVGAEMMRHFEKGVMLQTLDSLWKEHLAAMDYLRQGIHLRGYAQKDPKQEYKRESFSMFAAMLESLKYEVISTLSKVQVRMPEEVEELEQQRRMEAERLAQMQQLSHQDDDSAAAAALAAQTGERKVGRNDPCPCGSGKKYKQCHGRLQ
SMILES,Percent Effect [1],Percent Effect [2],Percent Effect [3],Percent Effect [4],Percent Effect (Trypanosoma cruzi),Percent Effect [5],Percent Effect [6],Percent Effect (N/A),Percent Effect (Homo sapiens),Percent Effect [7],Percent Effect [8],Percent Effect [9]
CC(C)c1n[nH]c(C(=O)Nc2cc[nH]n2)c1Br,-6.13%,5.06%,24.9%,3.44%,-4.25%,-3.8%,74% and 65.8% and 74.1%,41.2% and 40.1%,24.7%,-0.493%,1.27%,-0.338%
O=C(O)c1ccc(F)c(S(=O)(=O)Nc2ccc(-n3cccn3)c(Cl)c2)c1,-5.92%,-2.67%,-7.61%,-0.566%,-2.63%,0%,16.3% and 16.5% and 41.1%,15.6% and 20.6%,-13.3%,-1.64%,1.24%,-4.16%
CC(C)c1cc2c(O)nc(CSCC(=O)O)nc2s1,-4.64%,6.67%,7.73%,3.74%,3.93%,-2.99%,70.5% and 64.5% and 63.5%,32% and 29.1%,1.31%,4.23%,10.3%,-9.79%
Cc1noc([C@H]2C[C@H]3OCC[C@H]3N(Cc3ccc4c(c3)OCO4)C2)n1,-1.12%,13.5%,5.01%,-6.24%,-0.88%,6.05%,11.4% and 30.6% and 12.5%,7.96% and 8.15%,-2.22%,5.41%,17.9%,-3.92%
Cc1cc(CN(Cc2cccs2)CC2CCCO2)no1 (stereo not drawn),-4.05%,1.27%,10.8%,3.07%,-1.33%,4.95%,6%,–,6.19%,-5.21%,0%,16.7%
CC(C)(C)N1CC(C(=O)N2CCN(CCc3ccccc3)CC2)CC1=O (stereo not drawn),-1.55%,5.33%,-2.2%,1.39%,-3.6%,1.56%,17.1%,–,32.1%,4.92%,11.1%,-6.21%
Cc1ccc(-c2nc(CNC3CCc4ncnn4C3)co2)c(C)c1 (stereo not drawn),-7.34%,-41.6%,-3.33%,17.9%,6.18%,0%,7.09%,–,9.71%,10.7%,19.5%,80.3%
CN1CCCC1c1ccc(C(=O)N2CCc3ccccc3C2)s1 (stereo not drawn),-3.53%,-16.2%,2.64%,-7.08%,-3.81%,-2.73%,74.8% and 75.3% and 64.5%,44.8% and 43.9%,16.1%,3.23%,-3.7%,7.75%
